# Source: PMC12820563, “FoxP3 forms a head-to-head dimer in vivo and stabilizes its multimerization on adjacent microsatellites”
# Whole data set: some 16,000 sequences, median “rpm ratio (pull-down/input)” near 0.94, cut for the highest 2% near 1.7. Shown is part of a subset that was picked to be rich in the highest values.
# Target: T1, MBP-FoxP1dN (Mus musculus, UniProt P58462 326-579)
# T1 sequence: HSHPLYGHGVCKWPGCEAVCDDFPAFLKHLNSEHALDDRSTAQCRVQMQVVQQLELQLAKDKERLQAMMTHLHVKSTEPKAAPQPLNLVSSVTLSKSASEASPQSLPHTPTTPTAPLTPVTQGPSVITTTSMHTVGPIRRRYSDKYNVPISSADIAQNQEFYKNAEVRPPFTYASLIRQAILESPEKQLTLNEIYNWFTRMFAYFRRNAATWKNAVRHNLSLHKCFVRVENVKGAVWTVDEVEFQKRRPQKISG
# Experiment: PD-seq (MBP pull-down with sequencing); 20 mM Tris-HCl pH 7.5, 100 mM NaCl, 1.5 mM MgCl2, 0.4 uM protein, 0.1 uM dsDNA library, 30 min, room temperature, amylose pull-down; high values mean tight binding
# Conditions: protein: recombinant; tags: His6-MBP; chain copies: 2; dsDNA, one strand shown
# How it was run: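 E. coli-expressed mouse FoxP3 or FoxP1 fragment, N-terminus removed and tagged with His6-MBP, was used at 0.4 µM against 0.1 µM of a Klenow-filled degenerate double-stranded DNA library. After 30 min at room temperature in Tris pH 7.5 buffer with NaCl and MgCl2, complexes were pulled down on amylose resin and washed three times. Binding is pull-down over input reads-per-million enrichment from pooled replicates of the proteinase K-released, PCR-barcoded, Illumina-sequenced DNA.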
row,Sequence,binding signal
1,GATGATTGTTCTCCCAGCTGATGAATTTTATTTCTCGAGTAAACAAATTTTCCTAATCTTTCTGTTCAAGCGCCATCTAC,1.16 RPM ratio (pull-down/input)
2,GATGATTGTTCTCCCAGCTGATGAATTGTTTTATTCGAGTAAACAAATTTTCCTAATCTTTCTGTTCAAGCGCCATCTAC,1.6 RPM ratio (pull-down/input)
3,GATGATTGTTCTCCCAGCTGATGAATTGCTTTTTTCGAGTAAACAAATTTTCCTAATCTTTCTGTTCAAGCGCCATCTAC,1.45 RPM ratio (pull-down/input)
4,GATGATTGTTCTCCCAGCTGATGAATTATATGTATCGAGTAAACAAATTTTCCTAATCTTTCTGTTCAAGCGCCATCTAC,1.41 RPM ratio (pull-down/input)
5,GATGATTGTTCTCCCAGCTGATGAATTTTAGGGATCGAGTAAACAAATTTTCCTAATCTTTCTGTTCAAGCGCCATCTAC,0.823 RPM ratio (pull-down/input)
6,GATGATTGTTCTCCCAGCTGATGAATTTCCTACCTCGAGTAAACAAATTTTCCTAATCTTTCTGTTCAAGCGCCATCTAC,0.823 RPM ratio (pull-down/input)
7,GATGATTGTTCTCCCAGCTGATGAATTCTGTAAATCGAGTAAACAAATTTTCCTAATCTTTCTGTTCAAGCGCCATCTAC,1.18 RPM ratio (pull-down/input)
8,GATGATTGTTCTCCCAGCTGATGAATTTGTAATTTCGAGTAAACAAATTTTCCTAATCTTTCTGTTCAAGCGCCATCTAC,1.31 RPM ratio (pull-down/input)
9,GATGATTGTTCTCCCAGCTGATGAATTTTTTTGGTCGAGTAAACAAATTTTCCTAATCTTTCTGTTCAAGCGCCATCTAC,0.952 RPM ratio (pull-down/input)
10,GATGATTGTTCTCCCAGCTGATGAATTTCTGTTATCGAGTAAACAAATTTTCCTAATCTTTCTGTTCAAGCGCCATCTAC,1.69 RPM ratio (pull-down/input)
11,GATGATTGTTCTCCCAGCTGATGAATTATAACCCTCGAGTAAACAAATTTTCCTAATCTTTCTGTTCAAGCGCCATCTAC,0.997 RPM ratio (pull-down/input)
12,GATGATTGTTCTCCCAGCTGATGAATTTTGTAAATCGAGTAAACAAATTTTCCTAATCTTTCTGTTCAAGCGCCATCTAC,1.5 RPM ratio (pull-down/input)
13,GATGATTGTTCTCCCAGCTGATGAATTTATGATTTCGAGTAAACAAATTTTCCTAATCTTTCTGTTCAAGCGCCATCTAC,1.37 RPM ratio (pull-down/input)
14,GATGATTGTTCTCCCAGCTGATGAATTAATTACATCGAGTAAACAAATTTTCCTAATCTTTCTGTTCAAGCGCCATCTAC,1.26 RPM ratio (pull-down/input)
15,GATGATTGTTCTCCCAGCTGATGAATTTACCCCGTCGAGTAAACAAATTTTCCTAATCTTTCTGTTCAAGCGCCATCTAC,1.07 RPM ratio (pull-down/input)
16,GATGATTGTTCTCCCAGCTGATGAATTACGGGCATCGAGTAAACAAATTTTCCTAATCTTTCTGTTCAAGCGCCATCTAC,1.11 RPM ratio (pull-down/input)
17,GATGATTGTTCTCCCAGCTGATGAATTATGATGTTCGAGTAAACAAATTTTCCTAATCTTTCTGTTCAAGCGCCATCTAC,1.22 RPM ratio (pull-down/input)
18,GATGATTGTTCTCCCAGCTGATGAATTGGTATTGTCGAGTAAACAAATTTTCCTAATCTTTCTGTTCAAGCGCCATCTAC,2.44 RPM ratio (pull-down/input)
19,GATGATTGTTCTCCCAGCTGATGAATTGCAATTCTCGAGTAAACAAATTTTCCTAATCTTTCTGTTCAAGCGCCATCTAC,1.38 RPM ratio (pull-down/input)
20,GATGATTGTTCTCCCAGCTGATGAATTTAACTATTCGAGTAAACAAATTTTCCTAATCTTTCTGTTCAAGCGCCATCTAC,0.876 RPM ratio (pull-down/input)
21,GATGATTGTTCTCCCAGCTGATGAATTATTATTATCGAGTAAACAAATTTTCCTAATCTTTCTGTTCAAGCGCCATCTAC,2.52 RPM ratio (pull-down/input)

row,Sequence,binding signal
1,GATGATTGTTCTCCCAGCTGATGAATTCGGTACATCGAGTAAACAAATTTTCCTAATCTTTCTGTTCAAGCGCCATCTAC,0.991 RPM ratio (pull-down/input)
2,GATGATTGTTCTCCCAGCTGATGAATTATGCGATTCGAGTAAACAAATTTTCCTAATCTTTCTGTTCAAGCGCCATCTAC,1.06 RPM ratio (pull-down/input)
3,GATGATTGTTCTCCCAGCTGATGAATTCCACCACTCGAGTAAACAAATTTTCCTAATCTTTCTGTTCAAGCGCCATCTAC,0.844 RPM ratio (pull-down/input)
4,GATGATTGTTCTCCCAGCTGATGAATTGGTGTGTTCGAGTAAACAAATTTTCCTAATCTTTCTGTTCAAGCGCCATCTAC,1.34 RPM ratio (pull-down/input)
5,GATGATTGTTCTCCCAGCTGATGAATTTGGTGTATCGAGTAAACAAATTTTCCTAATCTTTCTGTTCAAGCGCCATCTAC,1.17 RPM ratio (pull-down/input)
6,GATGATTGTTCTCCCAGCTGATGAATTAACATCGTCGAGTAAACAAATTTTCCTAATCTTTCTGTTCAAGCGCCATCTAC,0.998 RPM ratio (pull-down/input)
7,GATGATTGTTCTCCCAGCTGATGAATTACCAAAATCGAGTAAACAAATTTTCCTAATCTTTCTGTTCAAGCGCCATCTAC,1.3 RPM ratio (pull-down/input)
8,GATGATTGTTCTCCCAGCTGATGAATTGCCGTAATCGAGTAAACAAATTTTCCTAATCTTTCTGTTCAAGCGCCATCTAC,1.39 RPM ratio (pull-down/input)
9,GATGATTGTTCTCCCAGCTGATGAATTACAAATATCGAGTAAACAAATTTTCCTAATCTTTCTGTTCAAGCGCCATCTAC,2.21 RPM ratio (pull-down/input)
10,GATGATTGTTCTCCCAGCTGATGAATTCCCACGATCGAGTAAACAAATTTTCCTAATCTTTCTGTTCAAGCGCCATCTAC,0.81 RPM ratio (pull-down/input)
11,GATGATTGTTCTCCCAGCTGATGAATTTCAAACATCGAGTAAACAAATTTTCCTAATCTTTCTGTTCAAGCGCCATCTAC,1.18 RPM ratio (pull-down/input)
12,GATGATTGTTCTCCCAGCTGATGAATTTTTGTTTTCGAGTAAACAAATTTTCCTAATCTTTCTGTTCAAGCGCCATCTAC,2.71 RPM ratio (pull-down/input)
13,GATGATTGTTCTCCCAGCTGATGAATTGTGCCTATCGAGTAAACAAATTTTCCTAATCTTTCTGTTCAAGCGCCATCTAC,1.09 RPM ratio (pull-down/input)
14,GATGATTGTTCTCCCAGCTGATGAATTTCTGTAATCGAGTAAACAAATTTTCCTAATCTTTCTGTTCAAGCGCCATCTAC,1.49 RPM ratio (pull-down/input)
15,GATGATTGTTCTCCCAGCTGATGAATTTTTAAGTTCGAGTAAACAAATTTTCCTAATCTTTCTGTTCAAGCGCCATCTAC,0.97 RPM ratio (pull-down/input)
16,GATGATTGTTCTCCCAGCTGATGAATTGCATCATTCGAGTAAACAAATTTTCCTAATCTTTCTGTTCAAGCGCCATCTAC,1.84 RPM ratio (pull-down/input)
17,GATGATTGTTCTCCCAGCTGATGAATTTGCCACCTCGAGTAAACAAATTTTCCTAATCTTTCTGTTCAAGCGCCATCTAC,0.982 RPM ratio (pull-down/input)
18,GATGATTGTTCTCCCAGCTGATGAATTAACGAGCTCGAGTAAACAAATTTTCCTAATCTTTCTGTTCAAGCGCCATCTAC,0.81 RPM ratio (pull-down/input)
19,GATGATTGTTCTCCCAGCTGATGAATTTGTGATTTCGAGTAAACAAATTTTCCTAATCTTTCTGTTCAAGCGCCATCTAC,1.41 RPM ratio (pull-down/input)
20,GATGATTGTTCTCCCAGCTGATGAATTCTTGTGTTCGAGTAAACAAATTTTCCTAATCTTTCTGTTCAAGCGCCATCTAC,1.6 RPM ratio (pull-down/input)
21,GATGATTGTTCTCCCAGCTGATGAATTTTTTTAGTCGAGTAAACAAATTTTCCTAATCTTTCTGTTCAAGCGCCATCTAC,1.05 RPM ratio (pull-down/input)

row,Sequence,binding signal
1,GATGATTGTTCTCCCAGCTGATGAATTAAAAATATCGAGTAAACAAATTTTCCTAATCTTTCTGTTCAAGCGCCATCTAC,1.35 RPM ratio (pull-down/input)
2,GATGATTGTTCTCCCAGCTGATGAATTGTCATTATCGAGTAAACAAATTTTCCTAATCTTTCTGTTCAAGCGCCATCTAC,1.31 RPM ratio (pull-down/input)
3,GATGATTGTTCTCCCAGCTGATGAATTTAGTTTATCGAGTAAACAAATTTTCCTAATCTTTCTGTTCAAGCGCCATCTAC,1.89 RPM ratio (pull-down/input)
4,GATGATTGTTCTCCCAGCTGATGAATTTTAGGGGTCGAGTAAACAAATTTTCCTAATCTTTCTGTTCAAGCGCCATCTAC,0.805 RPM ratio (pull-down/input)
5,GATGATTGTTCTCCCAGCTGATGAATTCTTCATGTCGAGTAAACAAATTTTCCTAATCTTTCTGTTCAAGCGCCATCTAC,0.907 RPM ratio (pull-down/input)
6,GATGATTGTTCTCCCAGCTGATGAATTTTGCGCGTCGAGTAAACAAATTTTCCTAATCTTTCTGTTCAAGCGCCATCTAC,1.04 RPM ratio (pull-down/input)
7,GATGATTGTTCTCCCAGCTGATGAATTATTTTACTCGAGTAAACAAATTTTCCTAATCTTTCTGTTCAAGCGCCATCTAC,1.2 RPM ratio (pull-down/input)
8,GATGATTGTTCTCCCAGCTGATGAATTCGTATTGTCGAGTAAACAAATTTTCCTAATCTTTCTGTTCAAGCGCCATCTAC,2.07 RPM ratio (pull-down/input)
9,GATGATTGTTCTCCCAGCTGATGAATTGTTTTGGTCGAGTAAACAAATTTTCCTAATCTTTCTGTTCAAGCGCCATCTAC,2.02 RPM ratio (pull-down/input)
10,GATGATTGTTCTCCCAGCTGATGAATTTTTTCTGTCGAGTAAACAAATTTTCCTAATCTTTCTGTTCAAGCGCCATCTAC,0.986 RPM ratio (pull-down/input)
11,GATGATTGTTCTCCCAGCTGATGAATTAATATTGTCGAGTAAACAAATTTTCCTAATCTTTCTGTTCAAGCGCCATCTAC,2.15 RPM ratio (pull-down/input)
12,GATGATTGTTCTCCCAGCTGATGAATTTGTCCTTTCGAGTAAACAAATTTTCCTAATCTTTCTGTTCAAGCGCCATCTAC,1.08 RPM ratio (pull-down/input)
13,GATGATTGTTCTCCCAGCTGATGAATTATCTGTATCGAGTAAACAAATTTTCCTAATCTTTCTGTTCAAGCGCCATCTAC,1.1 RPM ratio (pull-down/input)
14,GATGATTGTTCTCCCAGCTGATGAATTAGTGTAATCGAGTAAACAAATTTTCCTAATCTTTCTGTTCAAGCGCCATCTAC,1.54 RPM ratio (pull-down/input)
15,GATGATTGTTCTCCCAGCTGATGAATTGCAGATGTCGAGTAAACAAATTTTCCTAATCTTTCTGTTCAAGCGCCATCTAC,1.27 RPM ratio (pull-down/input)
16,GATGATTGTTCTCCCAGCTGATGAATTAGTAGTGTCGAGTAAACAAATTTTCCTAATCTTTCTGTTCAAGCGCCATCTAC,1 RPM ratio (pull-down/input)
17,GATGATTGTTCTCCCAGCTGATGAATTGTGTGTATCGAGTAAACAAATTTTCCTAATCTTTCTGTTCAAGCGCCATCTAC,1.92 RPM ratio (pull-down/input)
18,GATGATTGTTCTCCCAGCTGATGAATTTGCAACATCGAGTAAACAAATTTTCCTAATCTTTCTGTTCAAGCGCCATCTAC,1.7 RPM ratio (pull-down/input)
19,GATGATTGTTCTCCCAGCTGATGAATTCTTTGTATCGAGTAAACAAATTTTCCTAATCTTTCTGTTCAAGCGCCATCTAC,1.21 RPM ratio (pull-down/input)
20,GATGATTGTTCTCCCAGCTGATGAATTACTGATATCGAGTAAACAAATTTTCCTAATCTTTCTGTTCAAGCGCCATCTAC,1.18 RPM ratio (pull-down/input)
21,GATGATTGTTCTCCCAGCTGATGAATTAAAAATGTCGAGTAAACAAATTTTCCTAATCTTTCTGTTCAAGCGCCATCTAC,0.979 RPM ratio (pull-down/input)
